Screens as filed in PubChem BioAssay.
BoNT-F LC inh: inhibitors of Botulinum neurotoxin F light chain protease; inhibition, % at 10 µM; Multiplex microsphere protease cleavage assay, flow cytometry; hit rate 0.22% among 360,000; in the data active means inhibition above about 35%, passing the limit was not always enough; inconclusive means no clear call, values can overlap the other calls; further: plate controls were buffer without enzyme for full effect and enzyme alone for no effect
BoNT-A LC inh2: blocks Botulinum neurotoxin A light chain protease | hit rate 0.17% among 360,000 | inhibition, % at 10 µM | multiplex microsphere protease substrate cleavage, flow cytometry; further: plate controls were buffer without enzyme for full effect and enzyme alone for no effect
3CLpro inhibitor: SARS-CoV 3CLpro protease inhibition; P0C6X7; recombinant SARS-CoV 3CLpro, quenched FRET peptide cleavage; inhibition, % at 6 µM; hit rate 0.14% among 290,000; AID 1706; in the data active means inhibition above about 12%
Anthrax LF inh2: inhibitors of Bacillus anthracis lethal factor protease. hit rate 0.12% among 360,000. inhibition, % at 10 µM. multiplex microsphere protease cleavage assay, LF; further: plate controls were buffer without enzyme for full effect and enzyme alone for no effect
Bead autofluor: flagged as autofluorescent in microsphere protease counterscreen; fluorescence intensity (concentration not given with the values); hit rate 3.1% among 360,000; compound autofluorescence counterscreen, microsphere flow cytometry; active compounds read high; in the data active means fluorescence intensity above about 16000; inconclusive means no clear call, values can overlap the other calls
CCHFV vOTU inh: blocks the CCHF virus ovarian tumor domain protease | hit rate 0.55% among 370,000 | inhibition, % at 11.5 µM | CCHFV vOTU protease, Pep-AMC fluorescence; in the data active means inhibition above about 30%; further: 0% = vehicle wells with enzyme and 100% = no enzyme wells
* hit, by the source's call; ? = inconclusive; · = no result shown. Compounds with a hit are over-represented: about 3.9% of the library has one in this group of screens. Unless noted, no stated cut-off is given here; in the data, active means inhibition above about 30%; inconclusive means no clear call, values can overlap the other calls; inactive means below that.

SMILES	BoNT-F LC inh	BoNT-A LC inh2	3CLpro inhibitor	Anthrax LF inh2	Bead autofluor	CCHFV vOTU inh
CCCCN(C(=O)Nc1ccc(Cl)cc1)C1CCN(C(C)=O)CC1	7	5	0	1	17864*	-3
Cc1cc(C)nc(Oc2ccc(Br)cc2Br)n1	-2	0	2	1	2268	15
CCc1nc2ccc(C(=O)NCc3cccs3)cn2c1N(CC)CCOC	-8	0	·	0	3807	-4
CC(=O)Nc1nonc1C(=O)N1CCC(C)CC1	4	5	0	0	20925*	-13
Cc1nc2ccccc2c(=O)n1NC(=O)c1c(O)c2c(n(CC(C)C)c1=O)CCCC2	2	1	3	0	19971*	6
CCCCCOc1ccc(C(=O)NCC2(c3ccccc3)CCOCC2)cc1	-2	-2	1	-6	16606*	5
O=C1NN(c2cccc(Br)c2)C(=O)/C1=C\c1ccc(N2CCOCC2)cc1	-27	-1	1	-2	4191	·
COc1ccccc1C=NNC(=O)NN=Cc1ccccc1OC	-6	1	·	-3	3890	6
Cc1ccc(S(=O)(=O)Nc2cccc3cccnc23)cc1	5	0	-1	6	3610	11
CC1(C)Cc2c(sc3ncnc(N)c23)CO1	6	4	-3	-8	18415*	3
CCn1c(N)c(C(=O)N2CCOCC2)sc1=S	-16	-1	-3	-6	2855	-2
O=C1/C(=C\c2ccco2)SC(=S)N1Cc1ccccc1	15	44*	0	34*	4535	18
CCOC(=O)N1CCC(NC(=O)C2CCN(C(=O)N3CC(C)Oc4ccccc43)CC2)CC1 (stereo not given)	1	-1	1	0	16437*	-1
Cc1ccccc1C(=O)NCCCn1ccnc1	37*	0	-2	-1	3866	-9
Nc1ccc2ncccc2c1	17	?	-3	-20	17386*	15
CCCCOC(=O)C1=C(C)Nc2ncnn2C1c1cc(OC)ccc1OC (stereo not given)	10	7	-1	-12	19006*	0
Cc1nnc(NC(=O)C2CCCCC2)s1	-4	?	4	-3	22880*	-10
O=C(c1cccs1)n1nc(-c2ccccc2)nc1NCc1ccc(F)cc1	-6	?	3	-3	25264*	-14
Cc1csc(C)[n+]1CC(=O)c1ccccc1	48*	-1	4	8	3957	-11
C=CC[C@H](CC(=O)N(CCO)Cc1ccccc1)C(=O)N[C@H](COC(=O)[C@@H](CC=C)CC(=O)OC(C)(C)C)Cc1ccccc1	-14	-1	·	-8	3937	22
Cc1cc(=O)oc(C)c1C(=O)NCCC(C)C	1	2	0	0	22899*	-8
O=C(CCCN1C(=O)c2ccccc2C1=O)Nc1ccc(S(=O)(=O)N2CCOCC2)cc1	-7	?	0	-5	24200*	-3
COc1cc(CO)cc(Br)c1OCC(=O)N1CCCCC1	4	3	-1	-4	21247*	3
CCC(Sc1nc2cc(OC)c(OC)cc2c(=O)n1Cc1ccco1)C(=O)NCCOC (stereo not given)	-19	-2	-2	-16	9697	0
Cc1ccc(-n2c(O)c(/C=C3/C(c4ccccc4)=Nc4ccccc43)c(=O)[nH]c2=O)cc1	-9	0	0	1	2108	0
SMILES	BoNT-F LC inh	BoNT-A LC inh2	3CLpro inhibitor	Anthrax LF inh2	Bead autofluor	CCHFV vOTU inh
CC(C)(C)NC(=O)C(c1cccc2ccccc12)n1c(=O)c(-c2ccco2)nc2ccccc21 (stereo not given)	·	·	·	·	·	17
Cc1oc(-c2ccccc2F)nc1CN1CCC(C(=O)NC2CCCCCCC2)CC1	2	1	0	-1	16243*	·
COc1cccc(-c2nnc3sc(-c4ccccc4)nn23)c1	-2	?	-2	1	20646*	11
COc1ccccc1NC(=O)C1=C(C)Nc2nnnn2C1c1cc(Br)ccc1OC (stereo not given)	-5	-4	4	-2	23731*	0
O=C(Nc1ccc(F)cc1)C(c1ccncc1)N1CCN(C(=O)c2ccco2)CC1 (stereo not given)	·	·	·	·	·	2
COC(=O)c1ccc2c(=O)n(Cc3ccco3)c(SCC(=O)Nc3ccc(C)c(Cl)c3)nc2c1	-1	-1	-4	-2	23373*	15
CN1CCN(c2nc3nonc3nc2N2CCN(C)CC2)CC1	-3	-1	-5	-2	3344	0
CCOC(=O)c1c(C)c(C(=O)NCc2ccc(OC)cc2)c(C)n1C	-7	2	6	1	2229	1
CC(C)N1CCC(N2CCN(Cc3ccc(Oc4ncccn4)cc3)CC2CCO)CC1 (stereo not given)	1	0	5	1	4699	-9
CC(C)(C)C(=O)Cn1nc(Cl)nc1Cl	-3	0	-4	1	4491	2
O=C(Nc1ccccc1)c1ccn[nH]1	-2	-1	-5	-2	2448	9
CCOC(=O)c1cc2ccccc2n1C1CCN(CCc2ccccc2)CC1	-3	0	·	2	5351	10
COc1cc(SC)ccc1C(=O)NCc1ccccc1	0	0	1	-2	2043	-13
Cc1ccc(NC(C#N)c2ccccc2OCc2ccccc2)cc1 (stereo not given)	-7	?	1	-2	23322*	-1
Cc1ccc(NC(=O)c2cc(=O)c3ccccc3o2)cc1	4	3	1	-9	21364*	1
CCn1c(O)c(/C=N/N=C2CCCC2)c2ccc(C3=NNC(=O)CC3)cc21	-7	-4	-4	-4	23877*	-2
O=C(CCc1ccccc1)N[C@H]1[C@@H](OC(=O)c2cccnc2)CCC[C@]12C(=O)N(Cc1ccccc1)c1ccccc12	·	·	·	·	·	8
CCCSc1nnc2n(N)c(=O)c3ccccc3n12	-1	0	3	2	22548*	16
Cc1ccc(NC(=O)Cn2nnc(-c3ccncc3)n2)cc1C	·	·	·	·	·	-3
O=S1(=O)c2c(cccc2N2CCC[C@H]2CO)O[C@@H]2CCN1C2	·	·	·	·	·	-2
Cn1c(C(=O)N2CCN(c3cccc(C(F)(F)F)c3)CC2)cc2sccc21	-5	-4	3	-3	21909*	12
CCOC(=O)c1c(C)c(C(=O)NCC2CCCO2)c(C)n1CC (stereo not given)	-6	0	3	-3	10685	·
O=C(CSCc1ccccc1)NC1CCSC1=O (stereo not given)	-3	-2	0	-1	23850*	5
